Reference: PubChem BioAssay (NCATS)
Results filed as inconclusive are left out. A number with no mark means an inactive call. Active and inactive are the calls of the source. The call rests on the fitted dose curve; in most records, active means well fitted curve in the direction sought with a large enough effect; inconclusive means small, poorly fitted or top-dose-only effect, or another doubt; inactive means no such curve, though single readings can be large; an effect the other way counts as inactive or inconclusive.

test: Primary redox qHTS assay for identification of artifact compounds. (AID 1845223); details: Amplex Red/HRP redox cycling with DTT, fluorescence; series mostly up to 53.8 µM; redox activity (% of DA3003): at the top concentration
Outline: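 Amplex Red (25 uM) and HRP (250 mU/mL) in HBSS, with compounds for 15 min, then 250 uM DTT for 30 min, room temperature, dark. Fluorescence 525/598 nm read; normalized to DMSO and 10 uM DA3003; Hill fit.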

SMILES	redox activity (% of DA3003)
CCN(CC)CCNC(=O)c1ccc(N)cc1	-1.75%
O=C(O)CCc1nc(-c2ccccc2)c(-c2ccccc2)o1	10.7%
CN(C)CCC(c1ccccc1)c1ccccn1 (configuration not stated)	-6.37%
Clc1ccc(Cn2c(CN3CCCC3)nc3ccccc32)cc1	10.4% [at 25.6 µM]
CC(C)NCC(O)COc1cccc2[nH]ccc12 (configuration not stated)	-1.13%
CCN1CCC[C@H]1CNC(=O)c1cc(S(N)(=O)=O)ccc1OC	-3.69%
CCCNC(=O)NS(=O)(=O)c1ccc(Cl)cc1	-5.42%
COc1ccccc1N1CCN(CCCNc2cc(=O)n(C)c(=O)n2C)CC1	14.1%
COc1ncc(-c2ccc3nccc(-c4ccnnc4)c3c2)cc1NS(=O)(=O)c1ccc(F)cc1F	13.1%
COC(=O)[C@@H]1[C@H]2C[C@H]3c4[nH]c5ccccc5c4CCN3C[C@@H]2CC[C@@H]1O	4.2%
CCOc1ccc(Nc2nc(-c3c(C)nc4ccccn34)cs2)cc1	17.4%
CC(=O)O[C@]1(C(C)=O)CC[C@H]2[C@@H]3C=C(Cl)C4=CC(=O)[C@@H]5C[C@@H]5[C@]4(C)[C@H]3CC[C@@]21C	6.06%
CC(C)(C)Cn1c(N)nc2ccc(-c3[nH]c(C(C)(C)C)nc3-c3ccc(F)cc3)nc21	-0.168%

test: Quantitative High-Throughput drug screen in 47 multiple myeloma cell lines against the NCATS MIPE library collection: FR4_PLB cell viability assay (AID 1918924; further: nearly all actives have a fitted effect of over 35% in size; further: potency means the concentration at half of the fitted maximal effect); details: FR4_PLB myeloma cells viability, CellTiter-Glo ATP, 48 h; series mostly up to 45.8 µM; viability (% of DMSO control): at the top concentration
Outline: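 Myeloma cell lines, 500 cells per well, exposed to MIPE 4.0 library compounds for 48 h at 37C, 5% CO2. Viability from ATP by CellTiter-Glo luminescence; normalised to DMSO (100%) and media-only (0%) wells.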

SMILES	Potency	viability (% of DMSO control)
Clc1ccc(C(c2ccc(Cl)cc2)n2cc[n+](CC(OCc3ccc(Cl)cc3Cl)c3ccc(Cl)cc3Cl)c2)cc1 (configuration not stated)	20.9 µM (active)	
COc1ncc(-c2ccc3nccc(-c4ccnnc4)c3c2)cc1NS(=O)(=O)c1ccc(F)cc1F	0.0132 µM (active)	
CCn1cc(C(=O)O)c(=O)c2ccc(C)nc21		115%

test: Quantitative High-Throughput drug screen in 47 multiple myeloma cell lines against the NCATS MIPE library collection: Delta47_JCRB cell viability assay (AID 1918925; further: nearly all actives have a fitted effect of over 45% in size; further: potency means the concentration at half of the fitted maximal effect); details: Delta47 myeloma viability, CellTiter-Glo ATP, 48 h; series mostly up to 45.8 µM; viability (% of DMSO): at the top concentration
Outline: (§1)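 Myeloma cells (500 per well) were exposed to MIPE 4.0 compounds by pin transfer and incubated 48 hours at 37C, 5% CO2. Viability was read as ATP by CellTiter-Glo luminescence, normalised to DMSO (100%) and media-only (0%) wells.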

SMILES	Potency	viability (% of DMSO)
Clc1ccc(C(c2ccc(Cl)cc2)n2cc[n+](CC(OCc3ccc(Cl)cc3Cl)c3ccc(Cl)cc3Cl)c2)cc1 (configuration not stated)	8.33 µM (active)	
COc1cccc(-c2cc(=O)c3ccccc3o2)c1N	2.64 µM (active)	
CCn1cc(C(=O)O)c(=O)c2ccc(C)nc21		101%

test: Quantitative High-Throughput drug screen in 47 multiple myeloma cell lines against the NCATS MIPE library collection: EJM_DSMZ cell viability assay (AID 1918926; further: nearly all actives have a fitted effect of over 30% in size; further: potency means the concentration at half of the fitted maximal effect); details: EJM myeloma cell viability, CellTiter-Glo ATP, 48 h; series mostly up to 45.8 µM; viability, % of control: at the top concentration
Outline: as §1

SMILES	Potency	viability, % of control
Clc1ccc(C(c2ccc(Cl)cc2)n2cc[n+](CC(OCc3ccc(Cl)cc3Cl)c3ccc(Cl)cc3Cl)c2)cc1 (configuration not stated)	16.6 µM (active)	
COc1cccc(-c2cc(=O)c3ccccc3o2)c1N		90.3%
CCn1cc(C(=O)O)c(=O)c2ccc(C)nc21		106%
